VDR inhibitor: inhibitors of human vitamin D receptor. P11473. VDR-SRC2-3 peptide fluorescence polarization, 2 h. Potency, µM, without a hit: max response, negative = inhibition, actives largely listed as inhibitors. 400,000 compounds, 0.93% hits. AID 504847; further: on the % scale 0 is the no-effect control and ±100 the full control effect
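The screen uses fluorescence polarization to detect compounds that interfere with recruitment of the SRC2-3 coactivator peptide to VDR; plates are read after 2 h at room temperature.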
Vif-APOBEC3G blk: inhibitors of Vif-APOBEC3G interaction. AID 602310. 410,000 compounds, 0.076% hits. HeLa A3G-eYFP + Vif (tagged APOBEC3G with the HIV-1 protein that degrades it), YFP fluorescence, overnight. Potency, µM (highest dose often 46.1 µM), without a hit: at the top dose activity, negative = active, hits mostly inhibitors; further: on the % scale 0 is the no-effect control and ±100 the full control effect; nearly all actives have a fitted effect of over 60% in size
Target sequence (Q9HC16 whole entry, looked up): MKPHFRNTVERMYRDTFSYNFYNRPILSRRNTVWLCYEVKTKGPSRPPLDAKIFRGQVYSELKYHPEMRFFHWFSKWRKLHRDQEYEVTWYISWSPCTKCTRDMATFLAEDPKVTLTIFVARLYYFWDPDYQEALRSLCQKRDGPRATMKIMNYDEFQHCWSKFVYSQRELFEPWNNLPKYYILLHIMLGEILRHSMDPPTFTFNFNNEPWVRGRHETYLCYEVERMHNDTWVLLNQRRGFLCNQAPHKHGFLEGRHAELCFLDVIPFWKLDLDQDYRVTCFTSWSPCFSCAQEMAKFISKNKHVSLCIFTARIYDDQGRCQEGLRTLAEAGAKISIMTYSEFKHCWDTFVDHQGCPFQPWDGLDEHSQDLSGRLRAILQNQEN
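HeLa cells stably expressing Vif and C-terminally eYFP-tagged A3G, seeded overnight at 37 deg C, then exposed to compound by pintool overnight at 37 deg C. Rise in yellow fluorescence (Ex 488/Em 500-530, Acumen) marks blocked Vif-driven A3G degradation.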
Vif-A3F inh: blocks the Vif interaction with APOBEC3F. HeLa A3F-eYFP + Vif (tagged APOBEC3F with the HIV-1 protein that degrades it), YFP fluorescence increase. AID 602313. 390,000 compounds, 0.2% hits. Potency, µM (top dose mostly 46.1 µM), for inactives: top-dose activity, negative = active; further: % of control where 0% means no effect; nearly all actives have a fitted effect of over 65% in size
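HeLa cells stably expressing Vif plus C-terminally eYFP-tagged A3F were seeded, incubated overnight at 37 deg C, dosed with compound, incubated overnight again at 37 deg C. Yellow fluorescence (Ex 488/Em 500-530) reported blocked Vif-mediated A3F-eYFP degradation.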
TrxR1 substrate: substrates of rat thioredoxin reductase 1 | 390,000 compounds, 0.01% hits | Potency, µM (highest dose often 114 µM), for the others: top-dose activity change, negative = substrate turnover | purified TrxR1 substrate turnover, NADPH consumption readout; further: on the % scale 0 is the no-effect control and ±100 the full control effect; nearly all actives have a fitted effect of over 50% in size
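Rat TrxR1, dispensed at 90 nM, was prereduced with 400 uM NADPH (final) for 5 min at ~22 deg C, then incubated with compound 15 min before 400 uM selenite. A first-read NADPH fluorescence drop versus no-compound background flagged substrates.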
rTrxR1 inhibitor: blocks rat thioredoxin reductase 1. O89049. recombinant rTrxR1, NADPH fluorescence consumption, selenite substrate. Potency, µM (titrated, usually from 114 µM), for inactives: at the highest dose activity change, negative = inhibition, usual class: inhibitors. 390,000 compounds, 1% hits. AID 588453; further: on the % scale 0 is the no-effect control and ±100 the full control effect; nearly all actives have a fitted effect of over 65% in size
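Rat TrxR1 (90 nM in the dispensed reagent) was pre-reduced with 400 uM NADPH for 5 min at room temperature, then incubated with compound for 15 min. After 400 uM selenite was added, NADPH fluorescence (Ex 340/Em 450 nm) was followed for 8 min.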
* hit, by the source's call; ? = inconclusive; / = no result shown; [ ] = another dose, or the depositor's remark. Shown are actives, neighbours in structure and some others; about 1.8% of the full set was active somewhere. The call rests on the fitted dose curve; in most records, active means well fitted curve in the direction sought with a large enough effect; inconclusive means small, poorly fitted or top-dose-only effect, or another doubt; inactive means no such curve, though single readings can be large; an effect the other way counts as inactive or inconclusive. Potency means the concentration at half of the fitted maximal effect.

SMILES	VDR inhibitor	Vif-APOBEC3G blk	Vif-A3F inh	TrxR1 substrate	rTrxR1 inhibitor
c1ccc(Oc2c3ccccc3nc3ccccc23)cc1	45µM*	?	9%	13%[57.1 µM]	8.9µM*
CC(=O)N1CCN(C(=O)CC2OC(=O)c3ccccc32)CC1 (centres undefined)	?	-9%	0%	0%[57.1 µM]	2.5µM*
CC(=O)Nc1cccc(CCc2nc3ccccc3[nH]2)c1	71µM*	-5%	-10%	-1%[57.1 µM]	7%[57.1 µM]
COc1ccc(/C=C2\N=C3CCCCCN3C2=O)cc1OC	-15%	1%	-7%	-1%	8%
Cc1nc2ccc(NC(=O)CCS(=O)(=O)c3ccc(Cl)cc3)cc2s1	?	2%	-19%	-7%	10%
CC(C1CC2CCC1C2)n1c(-c2ccco2)n[nH]c1=S (centres undefined)	79µM*	1%	-1%	7%[57.1 µM]	-12%[57.1 µM]
CC(C)(C)n1ncc2c(=O)n(Cc3ccc(C#N)cc3F)cnc21	/	-2%	/	-1%	13%
CNc1ccccc(C(=O)/C=C/c2ccccc2OC)c1=O	?	-8%	?	-11%	8.9µM*
COc1ccc(N(C(=O)CCl)C(C(=O)NC2CCCCC2)c2cccnc2)cc1 (centres undefined)	-13%	?	3%	2%	16µM*
CCOc1[nH]c(/N=C/c2ccc(OC)cc2)c(C#N)c1C#N	-31%	-4%	/	-1%	?
O=[n+]1ccn([O-])c2ccccc21	-5%	/	/	/	/
CC(C)c1ccc(S(=O)(=O)NCc2nc3cccnc3n2Cc2ccc(F)cc2)cc1	1%	1%	7%	1%[57.1 µM]	11%[57.1 µM]
COc1ccccc1OCC(=O)N/N=C/C=C/c1ccc([N+](=O)[O-])o1	-11%	?	10µM*	-3%	7.1µM*
C=CCn1c(NS(=O)(=O)c2ccccc2)c(S(=O)(=O)c2ccc(C)cc2)c2nc3ccccc3nc21	?	-1%	-1%	925%	-102%
COc1ccc(CC(=O)NNC(=O)CCC(=O)Nc2cc(C)ccc2C)cc1	89µM*	1%	13%	-10%	33%[57.1 µM]
CCOc1ccc(Cn2c3ccc(OC)cc3c3nc4ccccc4nc32)cc1	-23%	?	11µM*	-9%	-3%
CC(C)(C)C(=O)CSc1n[nH]c(-c2ccccc2)n1	/	3%	/	-2%	7%
CCc1ccccc1NC(=O)C(=O)NCC(c1cccnc1)N1CCc2ccccc21 (centres undefined)	-5%	-2%	3%	0%	7%
O=C1C[C@H](c2ccccc2Cl)N1S(=O)(=O)c1ccccc1[N+](=O)[O-]	1%	-3%	/	1%	0%
CC(=O)c1ccc2c(c1)C1C=CCC1C(C(=O)O)N2 (centres undefined)	-16%	2%	5%	-3%[57.1 µM]	?
O=C(/C=C/c1ccco1)Nc1ccc(N2CCCC2)cc1	6%	0%	-3%	-3%	32µM*
Cc1ccc(F)c(C2C3C=CCCC3(C)C(=O)N2Cc2ccccc2)c1 (centres undefined)	-15%	-12%	/	-9%	-25%
O=c1cc(O)n(C2CCCCCC2)c(=O)[nH]1	?	-6%	-14%	8%	-12%
O=C(NCCc1csc2nc(-c3cccc(F)c3)nn12)c1ccc(Br)o1	14%	-6%	2%	-2%[57.1 µM]	-2%[57.1 µM]
CCOC(=O)N1CCN(C(=O)Cc2ccc(Cl)cc2)CC1	-9%	2%	2%	12%[57.1 µM]	24%[57.1 µM]
SMILES	VDR inhibitor	Vif-APOBEC3G blk	Vif-A3F inh	TrxR1 substrate	rTrxR1 inhibitor
O=[N+]([O-])c1cc(-c2ccc(C(=S)N3CCOCC3)o2)ccc1Cl	10µM*	-8%	0%	-4%	13%
CC(=O)Nc1nc2n(n1)C(c1ccccc1)C=C(c1ccccc1)N2 (centres undefined)	-2%	-3%	-8%	84%	40µM*
CCCCCCC(=O)N(O)C1CC(=O)N(c2ccc(C)cc2)C1=O (centres undefined)	32µM*	-1%	-17%	13%	16µM*
CCCn1c(C2CCCN2c2nc(-c3cccc(Br)c3)cs2)nc2ccccc21 (centres undefined)	22%	-3%	10µM*	-1%[57.1 µM]	14%[57.1 µM]
CCN(CC)S(=O)(=O)c1nnc(NC(=O)COc2ccc(Cl)cc2)s1	-4%	1%	-2%	5%[11.4 µM]	1%
CCN(CC)c1ccc2cc(-c3nc4ccccc4n3C)c(=O)oc2c1	?	?	11µM*	-3%	-21%
COc1ccc2nc(Cl)c(C3CC(c4ccco4)=NN3C(=O)CCCC(=O)O)cc2c1 (centres undefined)	0%	1%	1%	4%	40µM*
Cc1cccnc1NC(=S)NC(=O)c1cncc(Br)c1	18%	-5%	-6%	10%	32µM*
O=C1N(Cc2ccccc2)CC2(Br)COCOC12O (centres undefined)	?	0%	0%	8%[11.4 µM]	2.2µM*
Cc1ccc(CNC(=O)c2c(-c3ccccc3Cl)noc2C)cc1	11%	-4%	-2%	-3%	1%
Nc1nc(NCc2ccc(Cl)c(Cl)c2)c2[nH]cnc2n1	-7%	-11%	/	3%	22%
COc1ccc(N)c2c1C(=O)c1ccccc1C2=O	?	3%	-2%	-6%	2%
